This is an account of results in publication PMC7826789 (International Journal of Molecular Sciences, 2021).

Common to all, as to conditions: Compound Concentration (nM):1000
Assay [1] deals with STK33.
The subject of assay [2] is STK35.
The test system of assay [3] is STK36.
For assay [4], the system named is STK39.
For assay [5], the system named is SYK.
Assay [6] relates to SgK110.
The subject of assay [7] is T1, TAK1.
T1 construct: gene MAP3K7

For assay [8], the system named is TAOK1.
The subject of assay [9] is TAOK2.
Assay [10] has as its system TAOK3.
For assay [11], the system named is TBK1.
In assay [12] the test system is TEC.
The test system of assay [13] is TESK1.
The test system of assay [14] is TGFBR1.
In assay [15] the test system is TGFBR2.
Assay [16] deals with TIE1.
Assay [17] deals with T2, TIE2.
T2 construct: gene TEK

Assay [18] relates to TLK1.
Assay [19] relates to TLK2.
Assay [20] deals with TNIK.
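Also: KINOMEscan scanMAX binding as percent activity remaining versus control; lower means stronger binding.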

With `NS(=O)(=O)c1ccc(N/N=C2\C(=O)Nc3ccc(-c4cnco4)cc32)cc1` [GW276655], the “Percent Control” value in [1] was 100%; in assay [2], 99%; in assay [3], 100%; in assay [4], 88%; in assay [5], 100%; in assay [6] it was 73%. Moreover, the “Percent Control” value in assay [7] is 32%; in assay [8], 86%; in assay [9] it was 95%; in [10], 98%; in assay [11], 63%; in [12] it was 100%. The “Percent Control” value in [13] was 77%; in assay [14], 100%; in assay [15], 100%; in assay [16], 73%; in assay [17], 100%; in [18] it was 96%. The “Percent Control” value in assay [19] turned out to be 66%; in assay [20], 26%.

Turning to `Cl.O=S1CCN(Cc2ccc(-c3ccc4ncnc(Nc5ccc(OCc6ccccc6)c(F)c5)c4c3)o2)CC1` [GW576924A], the “Percent Control” value in [1] was 84%; in [2] it was 100%; in assay [3] it was 100%; in assay [4], 100%; in assay [5], 100%; in assay [6], 100%. Further, the “Percent Control” value in assay [7], in assay [8], in assay [9], in assay [10], in assay [11] and in assay [12] was 100% each time. Also, the “Percent Control” value in [13], in [14], in [15], in assay [16], in [17] and in [18] was 100% in each case. For the same compound, the “Percent Control” value in [19] and in assay [20] was 100% throughout.

Regarding `COc1cc(C)c(N(C)C(=O)CN(C)C)cc1Nc1nc(Nc2cccc(F)c2C(N)=O)c2cc[nH]c2n1` [GSK2219385], the “Percent Control” value is 91% in assay [1]; 98% in assay [2]; 100% in assay [3]; 81% in assay [4]; 100% in assay [5]; 100% in assay [6]. For the same compound, the “Percent Control” value is 93% in assay [7]; 100% in assay [8]; 100% in assay [9]; 100% in assay [10]; 69% in [11]; 100% in assay [12]. Besides, the “Percent Control” value in assay [13] is 92%; in assay [14], 100%; in assay [15] it was 100%; in [16] it was 82%; in assay [17] it was 100%; in assay [18] it was 85%. For the same compound, the figures for the “Percent Control” value in assay [19] and in assay [20] were 100% and 98%, respectively.

As for `CC1=C(C(=O)Nc2ccc3[nH]ncc3c2)C(c2ccc(Cl)c(Cl)c2)CC(=O)N1` (centres unmarked) [GSK299115A], the “Percent Control” value in assay [1] was 82%; in [2], 84%; in [3] it was 100%; in assay [4], 81%; in assay [5], 99%; in [6], 100%. The “Percent Control” value in assay [7] is 82%; in assay [8], 68%; in assay [9], 77%; in assay [10] it was 81%; in [11], 92%; in assay [12], 92%. Further, the “Percent Control” value in [13] was 100%; in [14] it was 100%; in [15], 100%; in assay [16], 90%; in assay [17] it was 100%; in assay [18], 84%. In addition, the “Percent Control” value in [19] is listed as 90%; in assay [20], 100%.

Take `COC(=O)Nc1nc2ccc(Oc3ccc(NC(=O)Nc4cc(C(F)(F)F)ccc4F)cc3)cc2s1.Cl` [GW693917A]: the “Percent Control” value in [1] is 44%; in assay [2], 86%; in [3] it was 100%; in assay [4], 87%; in [5], 98%; in assay [6], 100%. The “Percent Control” value in assay [7] is 5.8%; in assay [8], 84%; in assay [9], 86%; in assay [10] it was 93%; in assay [11] it was 69%; in assay [12] it was 78%. The “Percent Control” value in [13] was 77%; in assay [14], 100%; in assay [15] it was 92%; in assay [16] it was 3.1%; in assay [17], 0.6%; in assay [18] it was 87%. For the same compound, the “Percent Control” value was 100% in assay [19] and 74% in assay [20].

`COc1cccc(-c2c[nH]c3c(N/N=C/c4ccncc4)ncnc23)c1` [GW814408X]: the “Percent Control” value in assay [1] is 84%; in [2], 100%; in assay [3], 11%; in assay [4], 100%; in assay [5], 72%; in assay [6], 87%. Besides, the “Percent Control” value in assay [7] is 100%; in assay [8] it was 11%; in [9] it was 51%; in assay [10], 32%; in [11] it was 71%; in assay [12], 90%. The “Percent Control” value was 97% in assay [13]; 55% in [14]; 100% in [15]; 96% in [16]; 100% in assay [17]; 84% in [18]. The “Percent Control” value was 100% in [19] and 51% in [20].

Turning to `O=C1Nc2ccc(C(=O)c3ccco3)cc2C1=Cc1cc(Cl)c(O)c(Cl)c1` [GW406108X], the “Percent Control” value in assay [1] was 86%; in assay [2], 100%; in assay [3], 87%; in assay [4], 81%; in assay [5], 100%; in [6], 100%. For the same compound, the “Percent Control” value in assay [7] was 30%; in assay [8] it was 40%; in assay [9], 100%; in assay [10], 85%; in [11], 40%; in [12], 100%. The “Percent Control” value in assay [13] was 100%; in assay [14] it was 99%; in assay [15], 58%; in assay [16], 100%; in [17], 100%; in [18], 94%. Besides, the results for the “Percent Control” value in assay [19] and in [20] were 97% and 24%, respectively.

For the compound `COc1cc(/C=N/Nc2ncnc3[nH]ncc23)ccc1O` [GW578748X], the “Percent Control” value was 95% in assay [1]; 100% in assay [2]; 57% in [3]; 60% in assay [4]; 51% in assay [5]; 100% in assay [6]. Besides, the “Percent Control” value in assay [7] was 32%; in assay [8], 51%; in assay [9] it was 80%; in assay [10], 77%; in assay [11] it was 50%; in assay [12], 100%. The “Percent Control” value in assay [13] was 94%; in assay [14], 100%; in assay [15] it was 87%; in assay [16], 100%; in assay [17] it was 100%; in assay [18], 86%. For the same compound, the results for the “Percent Control” value in [19] and in assay [20] were 76% and 94%, respectively.

`CCn1c(-c2nonc2N)nc2c(C#CC(C)(C)O)nc(OCCNC)cc21.Cl` [GSK949675]: the “Percent Control” value is 100% in assay [1]; 100% in assay [2]; 100% in assay [3]; 98% in assay [4]; 100% in assay [5]; 100% in assay [6]. Besides, the “Percent Control” value in assay [7] was 85%; in assay [8], 72%; in assay [9] it was 92%; in [10], 90%; in assay [11], 95%; in [12], 100%. Moreover, the “Percent Control” value in [13] was 100%; in [14] it was 100%; in assay [15] it was 100%; in assay [16], 100%; in [17], 96%; in assay [18], 100%. Moreover, the “Percent Control” value in assay [19] and in assay [20] was 100% in each case.

As for `CCc1ccc(Oc2nccc(-c3c(-c4ccc(F)cc4)ncn3C3CCNCC3)n2)cc1` [SB-242719], the “Percent Control” value in [1] is 92%; in [2], 100%; in assay [3], 82%; in assay [4], 81%; in [5] it was 85%; in assay [6], 100%. In addition, the “Percent Control” value is 96% in [7]; 82% in [8]; 93% in assay [9]; 95% in assay [10]; 65% in assay [11]; 100% in assay [12]. In addition, the “Percent Control” value in [13] is 99%; in assay [14], 96%; in assay [15], 100%; in assay [16], 100%; in assay [17], 100%; in [18] it was 91%. Also, the “Percent Control” value in [19] amounted to 100%; in assay [20], 66%.
